# “And” between values parts separate entries of the source, which are not always exact repeats. Equal entries are not always repeated. Records with an inconclusive call do not appear. The source holds several records for some structures; these can differ, active in one and inactive in another. Values without a mark were called inactive. The source made the active and inactive calls. The call rests on the fitted dose curve; in most records, active means well fitted inhibition curve with a large enough effect; inconclusive means small, poorly fitted or top-dose-only effect; inactive means flat fitted curve, though single readings scatter.
# Tested on: KB-3-1
# Assay: Cytotoxic Profiling of Annotated Libraries Using Quantitative High-Throughput Screening (AID 1296008); further: nearly all actives have a fitted effect of over 60% in size
# Conditions: Five cell lines viability, CellTiter-Glo ATP luminescence, 48-72 h; max response: hits give low values
# Summary of the method: (§1)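 Cells exposed to compounds for 48 or 72 hr at 37 degrees Celsius. Viability read as ATP-coupled luminescence with CellTiter-Glo after 10 min at room temperature.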
# On the % scale 0 is the no-effect control and ±100 the full control effect; potency means the concentration at half of the fitted maximal effect.
SMILES,max response,outcome,Potency
c1ccc([C@H]2CN3CCSC3=N2)cc1,-2.88% and 1.89%,–,–
CCCCNc1cc(C(=O)O)cc(S(N)(=O)=O)c1Oc1ccccc1,-8.24% and 0.128%,–,–
CCN(CC)CCCC(C)Nc1ccnc2cc(Cl)ccc12 (stereo not drawn),-0.795% and 2.69%,inactive,–
CC(C=CC1=C(C)CCCC1(C)C)=CC=CC(C)=CC(=O)O,4.44%,inactive,–
Cc1cn[nH]c1,12.8%,inactive,–
CC(C)OC(=O)C1=CN(C(=O)c2ccc(F)c(F)c2)CC(C)(C)c2c1[nH]c1ccccc21,-6.75% and 0.0694%,–,–
CC(C)NCC(O)COc1ccc(COCCOC(C)C)cc1 (stereo not drawn),14.8% and -14.7% and -10.9%,–,–
COc1ccc([C@@H]2CC(=O)c3c(O)cc(O[C@@H]4O[C@H](CO[C@@H]5O[C@@H](C)[C@H](O)[C@@H](O)[C@@H]5O)[C@@H](O)[C@H](O)[C@@H]4O)cc3O2)cc1O,2.27%,inactive,–
Cc1[nH]c(=O)c(C#N)cc1-c1ccc2nccn2c1,-3.5% and -14.6%,–,–
CCOC(=O)C1=C[C@]2(CC)CCCN3CCc4c(n1c1ccccc41)[C@@H]32,2.59% and -10.9%,–,–
O=C1CCCC2=C1C(c1[nH]ncc1Cl)N=C(Nc1nc3ccccc3o1)N2 (stereo not drawn),5.25%,inactive,–
CC(=O)Oc1ccccc1C(=O)O,-12% and 2.14%,–,–
CCc1ccc(CCOc2ccc(CC3SC(=O)NC3=O)cc2)nc1 (stereo not drawn),-8.26% and 7.14%,–,–
NC(=O)c1cnccn1,-14%,inactive,–
Cc1cnc(NC(=O)C2=C(O)c3ccccc3S(=O)(=O)N2C)s1,-5.8% and -11.4% and -4.48%,–,–
O=C1CCC(N2C(=O)c3ccccc3C2=O)C(=O)N1 (stereo not drawn),0.83% and 2.13%,–,–
C[C@H](NC(=O)Cc1cc(F)cc(F)c1)C(=O)N[C@@H]1C(=O)N(C)c2ccccc2-c2ccccc21,1.83%,inactive,–
COc1cc(F)c(F)c(Nc2ccc(I)cc2F)c1NS(=O)(=O)C1(C[C@H](O)CO)CC1,–,inactive,–
Cc1cnc(Nc2ccc(OCCN3CCCC3)cc2)nc1Nc1cccc(S(=O)(=O)NC(C)(C)C)c1,5.89%,–,6.51 µM (active)
C[C@@H]1CN(Cc2ccc(F)cc2)[C@@H](C)CN1C(=O)c1cc2c(C(=O)C(=O)N(C)C)cn(C)c2cc1Cl,6.97% and -3.16%,–,–

# Tested on: NIH3T3
# Assay: as above
# Conditions: Five cell lines viability, CellTiter-Glo ATP luminescence, 48-72 h; max response: hits give low values
# Summary of the method: as §1
SMILES,max response,outcome,Potency
CC(c1cc2ccccc2s1)N(O)C(N)=O (stereo not drawn),3.52%,inactive,–
Cc1ccnc(NS(=O)(=O)c2ccc(NC(=O)Nc3ccc(S(=O)(=O)Nc4nccc(C)n4)cc3)cc2)n1,-7.88%,–,2.09 µM (active)
CNC[C@H](O)c1cccc(O)c1,3.51%,inactive,–
OC(CCN1CCCCC1)(c1ccccc1)C1CC2C=CC1C2 (stereo not drawn),–,inactive,–
O=NN(CCCl)C(=O)NCCCl,3.76% and 1.65%,–,–
S=C(NCc1ccc2c(c1)OCO2)N1CCN(c2ncnc3c2oc2ccccc23)CC1,-27.2%,–,–
O=C(Nc1ccc(F)c(C(F)(F)F)c1)Nc1nnc(-c2ccncc2)s1,-1.83%,inactive,–
Cc1c(C)c2c(c(C)c1O)CCC(C)(COc1ccc(CC3SC(=O)NC3=O)cc1)O2 (stereo not drawn),-1.07%,inactive,–
NC(N)=NC(=O)c1nc(Cl)c(N)nc1N,-0.651%,inactive,–
COc1ccc(CCN2CCN(CCCc3ccccc3)CC2)cc1OC,1.46%,inactive,–
O=c1n(CCCN2CCN(c3cccc(Cl)c3)CC2)nc2ccccn12,3.22% and 3%,–,–
Cc1[nH]c(=O)c(C#N)cc1-c1ccncc1,0.936%,inactive,–
COc1cc(Nc2ncc3c(n2)-c2ccc(Cl)cc2C(c2c(F)cccc2OC)=NC3)ccc1C(=O)O,–,–,7.43 µM (active)
N=c1nc(N2CCCCC2)cc(N)n1O,3.13%,inactive,–
CC(C[N+](C)(C)C)OC(N)=O (stereo not drawn),–,inactive,–
c1ccc([C@H]2CN3CCSC3=N2)cc1,1.43% and 2.53%,–,–
CCCCNc1cc(C(=O)O)cc(S(N)(=O)=O)c1Oc1ccccc1,1.18%,inactive,–
CCN(CC)CCCC(C)Nc1ccnc2cc(Cl)ccc12 (stereo not drawn),-0.66%,inactive,–

SMILES,max response,outcome,Potency
CC(C=CC1=C(C)CCCC1(C)C)=CC=CC(C)=CC(=O)O,-0.0926%,inactive,–
Cc1cn[nH]c1,3%,–,–
CC(C)OC(=O)C1=CN(C(=O)c2ccc(F)c(F)c2)CC(C)(C)c2c1[nH]c1ccccc21,3.45% and -0.558%,–,–
CC(C)NCC(O)COc1ccc(COCCOC(C)C)cc1 (stereo not drawn),4.85%,inactive,–
COc1ccc([C@@H]2CC(=O)c3c(O)cc(O[C@@H]4O[C@H](CO[C@@H]5O[C@@H](C)[C@H](O)[C@@H](O)[C@@H]5O)[C@@H](O)[C@H](O)[C@@H]4O)cc3O2)cc1O,2.09%,inactive,–
Cc1[nH]c(=O)c(C#N)cc1-c1ccc2nccn2c1,-20.6%,inactive,–
CCOC(=O)C1=C[C@]2(CC)CCCN3CCc4c(n1c1ccccc41)[C@@H]32,-12.6%,–,–
O=C1CCCC2=C1C(c1[nH]ncc1Cl)N=C(Nc1nc3ccccc3o1)N2 (stereo not drawn),-1.09%,inactive,–
CC(=O)Oc1ccccc1C(=O)O,0.988% and 3.48%,–,–
CCc1ccc(CCOc2ccc(CC3SC(=O)NC3=O)cc2)nc1 (stereo not drawn),0.801%,inactive,–
NC(=O)c1cnccn1,3.86% and 2.38%,–,–
Cc1cnc(NC(=O)C2=C(O)c3ccccc3S(=O)(=O)N2C)s1,-2.32%,inactive,–
O=C1CCC(N2C(=O)c3ccccc3C2=O)C(=O)N1 (stereo not drawn),-0.804%,inactive,–
C[C@H](NC(=O)Cc1cc(F)cc(F)c1)C(=O)N[C@@H]1C(=O)N(C)c2ccccc2-c2ccccc21,-12.2% and -1.62%,–,–
COc1cc(F)c(F)c(Nc2ccc(I)cc2F)c1NS(=O)(=O)C1(C[C@H](O)CO)CC1,-9.12%,–,–
Cc1cnc(Nc2ccc(OCCN3CCCC3)cc2)nc1Nc1cccc(S(=O)(=O)NC(C)(C)C)c1,–,inactive,–
C[C@@H]1CN(Cc2ccc(F)cc2)[C@@H](C)CN1C(=O)c1cc2c(C(=O)C(=O)N(C)C)cn(C)c2cc1Cl,1.1%,inactive,–

# Reference: PubChem BioAssay (NCATS)
